# Assay outcomes: PubChem BioAssay, National Center for Advancing Translational Sciences (NCATS)
# In the library only some 2.4% were active in any assay of this set; here they are far more common.
# ATXN viability: reduces viability in counter-screen for ATXN expression inhibitors | Potency, µM (doses to about 56.7 µM), most hits filed as cytotoxic | 400,000 compounds, 0.49% hits | S2 cells (HEK-293 line with an ATXN2-luciferase reporter) viability, CellTiter-Fluor protease fluorescence, 24 h; also: nearly all actives have a fitted effect of over 40% in size
# HepG2 tox-1: counter-screen for TGF-b inhibitors: cytotoxicity in HepG2 cells; Potency, µM (series often up to 46.1 µM), for the others: at the top dose activity change, negative = cytotoxicity, actives largely listed as cytotoxic; HepG2 CAGA-GFP viability, ATP luminescence, 18 h; 410,000 compounds, 0.76% hits
#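 HepG2 CAGA-GFP cells (1000/well, DMEM with 1% FBS) received compound, then TGF-beta at 500 pg/mL final, and were incubated 18 hours at 37 degrees C. Viability was read by CellTiter-Glo luminescence. Media-only wells were set as complete cell-killing and DMSO as no toxicity.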
# TGFb SMAD3 inh: blocks TGF-b signaling; HepG2 CAGA-GFP TGF-b/SMAD3 reporter, GFP fluorescence, 18 h; TGF-beta stimulated, 500 pg/mL final; 410,000 compounds, 1.2% hits; Potency, µM (series often up to 46.1 µM), without a hit: at the top dose activity, negative = inhibition, most hits filed as inhibitors; also: % is scaled to controls: 0 for no effect and ±100 for the full control effect; nearly all actives have a fitted effect of over 65% in size
#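 Inhibition was scored as loss of TGF-beta-induced (500 pg/mL final, 18 hours, 37 degrees C) GFP in HEPG2 cells carrying a CAGA-GFP reporter, in DMEM with 1% FBS. Well GFP was summed per cell; Activity was normalised to unstimulated and stimulated DMSO wells, then concentration-response fitting.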
# ATXN2 expr inh: inhibitors of ATXN2 expression; 360,000 compounds, 0.72% hits; HEK-293 ATXN2-luciferase reporter, luminescence, 24 h; Potency, µM (top dose mostly 57 µM), for the others: at the highest dose activity change, negative = inhibition, usual class: inhibitors; AID 1745845; also: % is scaled to controls: 0 for no effect and ±100 for the full control effect; nearly all actives have a fitted effect of over 55% in size
#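 qHTS (up to 57 uM final) was run with 24 h compound exposure of reporter cells at 37 °C. Each well was multiplexed: SteadyGlo luminescence measured ATXN2-luciferase expression after a fluorogenic Gly-Phe-AFC viability readout (25 uM final).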
# Anesthetic bind: candidate novel general anesthetic via apoferritin binding; 350,000 compounds, 0.074% hits; apoferritin/1-aminoanthracene competitive binding, fluorescence; Potency, µM (highest dose often 77.5 µM), for the others: at the highest dose activity change, negative = displacement, usual class: inhibitors; P02791; also: % is scaled to controls: 0 for no effect and ±100 for the full control effect; nearly all actives have a fitted effect of over 20% in size
# Target sequence (P02791 2-175 limits assumed): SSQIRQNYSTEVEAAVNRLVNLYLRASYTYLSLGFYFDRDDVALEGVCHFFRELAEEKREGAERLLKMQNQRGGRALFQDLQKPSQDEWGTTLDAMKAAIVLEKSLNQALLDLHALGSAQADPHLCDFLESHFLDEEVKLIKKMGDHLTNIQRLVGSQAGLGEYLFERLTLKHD
#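 Horse-spleen apoferritin (10 uM) in 50% saturated 1-aminoanthracene in PBS was incubated 10 min at room temperature with compound. Fluorescence (ex 380, em 535 nm) was normalized to free and bound 1-AMA, with concentration-response fitted by a four-parameter Hill equation.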
# TGFb CAGA inh: confirmation of TGF-b signaling inhibitors in HepG2 reporter cells | shares compounds with TGFb SMAD3 inh | HepG2 CAGA-GFP TGF-b reporter, GFP fluorescence, 18 h; cells stimulated with TGF-beta, 500 pg/mL | Potency, µM (highest dose often 46.1 µM), without a hit: at the highest dose activity, negative = inhibition, usual class: inhibitors | 1,600 compounds, 63% hits; also: % is scaled to controls: 0 for no effect and ±100 for the full control effect; nearly all actives have a fitted effect of over 65% in size
# HepG2 tox-2: toxic to HepG2 cells in TGF-b counterscreen | HepG2 CAGA-GFP viability, ATP luminescence, 18 h; cells stimulated with TGF-beta, 500 pg/mL | 1,600 compounds, 27% hits | Potency, µM (series often up to 46.1 µM), for the others: at the top dose activity, negative = cytotoxicity, actives largely listed as inhibitors | AID 720535 | shares compounds with TGFb SMAD3 inh; also: % is scaled to controls: 0 for no effect and ±100 for the full control effect; nearly all actives have a fitted effect of over 70% in size
# CCL64 TGFb inh: blocks TGF-b signaling in CCL64 reporter cells; shares compounds with TGFb SMAD3 inh; CCL64 CAGA-GFP reporter, TGF-b stimulated, GFP fluorescence, 18 h; Potency, µM (highest dose often 46.1 µM), for inactives: top-dose activity, negative = inhibition, hits mostly inhibitors; 1,600 compounds, 41% hits; AID 720536; also: nearly all actives have a fitted effect of over 65% in size
# COP TGFb inh: TGF-b inhibition validated with COP promoter; HepG2 COP-GFP TGF-b reporter, GFP fluorescence, 18 h; cells stimulated by added recombinant TGF-beta; shares compounds with TGFb SMAD3 inh; AID 720537; Potency, µM (series often up to 46.1 µM), for inactives: at the top dose activity, negative = inhibition, actives largely listed as inhibitors; 1,600 compounds, 3% hits; also: nearly all actives have a fitted effect of over 70% in size
# An asterisk follows results filed as active; i = inactive; ? = inconclusive; nt = not tested or not shown; [ ] = another dose, or the depositor's remark. Calls follow the shape of the dose curve; as a rule, active = well fitted curve in the direction sought with a large enough effect; inconclusive = small, poorly fitted or top-dose-only effect, or another doubt; inactive = no such curve, though single readings can be large; an effect the other way counts as inactive or inconclusive. Potency is read from the fitted curve at half-maximal effect.
SMILES,ATXN viability,HepG2 tox-1,TGFb SMAD3 inh,ATXN2 expr inh,Anesthetic bind,TGFb CAGA inh,HepG2 tox-2,CCL64 TGFb inh,COP TGFb inh
CC(=O)N1CCc2cc(S(=O)(=O)C(C)CC(=O)Nc3ccc(OC(F)(F)F)cc3)ccc21 (stereo not given),i,-3%,-14%,0%,-8%,nt,nt,nt,nt
CCn1c2ccccc2c2cc(NC(=O)c3cc(OC)cc(OC)c3)ccc21,?,12%,?,-7%,5%,nt,nt,nt,nt
O=C1C=C(Nc2ccccc2)C(=O)c2ccccc21,?,5µM*,4µM*,-17%,-15%,6.5µM*,15µM*,?,-65%
OCCCNc1cc(-c2ccnc(Nc3cccc(Cl)c3)n2)ccn1,?,-5%,0.28µM*,0.16µM*,0%,0.058µM*,0.23µM*,0.18µM*,26%
COc1ccc(NC(=O)Nc2ccc(O)c3ccccc23)cc1,?,-131%,6.3µM*,?,nt,?,-21%,16µM*,0%
O=S(=O)(c1ccccc1)c1nc(-c2cccs2)oc1SCc1ccccc1F,i,-16%,-5%,-4%,-16%,nt,nt,nt,nt
Cc1cccc(/C=C(\c2nc3ccccc3[nH]2)S(=O)(=O)c2ccccc2)c1,?,-92%,10µM*,?,-9%,4.6µM*,4.6µM*,5.8µM*,?
CCn1c(C)cc(C(=O)CN2C(=O)c3ccccc3S2(=O)=O)c1C,i,7%,11%,?,nt,nt,nt,nt,nt
COc1ccccc1NS(=O)(=O)c1ccc(-c2cnc(C3CC3)o2)cc1,i,-24%,11µM*,nt,-3%,?,?,?,4%
O=C(CCNc1ccc(F)cc1)c1cccc([N+](=O)[O-])c1,i,-40%,?,-23%,-3%,nt,nt,nt,nt
Cc1ccc(-n2nnnc2Sc2ccc(S(=O)(=O)NCCN(C)C)cc2[N+](=O)[O-])cc1,?,8.9µM*,1.6µM*,?,-6%,7.3µM*,21µM*,5.8µM*,?
Cc1cc(/C=N/NC(N)=S)c(C)n1-c1cccc(Cl)c1,?,-19%,11µM*,-19%,-18%,15µM*,-24%,16µM*,44%
C[C@]12c3[nH]c4cc(-c5ccco5)ccc4c3CCN1C(=O)[C@@H](CC(=O)NCCC1=CCCCC1)C[C@@H]2C(=O)N1CCOCC1,?,3%,11µM*,0%,nt,?,?,?,50%
COc1ccc(NC(=O)CSc2nnc(C3CCCCC3)n2N)cc1,i,-3%,?,9%,?,nt,nt,nt,nt
CC(C)(C)OC(=O)CC[C@@H](C(=O)NCCCCCCCCCCC(=O)N1CCN(C(=O)OC(C)(C)C)CC1)n1cc(CCCCCNC(=O)OC(C)(C)C)nn1,i,-19%,-20%,8%,nt,nt,nt,nt,nt
CC(C)c1ccccc1NC(=O)Cn1c(/C=C/c2ccccc2)nc2ccccc21,?,13µM*,10µM*,-15%,-11%,-24%,?,?,-10%
CN(C(=O)CSc1nnc(-c2ccccc2F)n1N)C1CCCCC1,?,1%,-13%,10%,nt,nt,nt,nt,nt
CCOC(=O)c1ccc(N2C(=O)c3[nH]nc(-c4ccc(OCC)cc4)c3C2c2ccc(OC)cc2OC)cc1 (stereo not given),i,-16%,?,-5%,56%,nt,nt,nt,nt
COc1cccc(CNC(=O)c2c(OC)cc(=O)n3c2CCN(C(=O)c2ccoc2C)CC3)c1,i,nt,nt,nt,nt,nt,nt,nt,nt
CC(C)c1ccc(NC(=O)C(Cc2ccccc2)NS(=O)(=O)c2ccc3c(c2)CCC(=O)N3)cc1 (stereo not given),i,-10%,?,-18%,-16%,nt,nt,nt,nt
COc1cc(-c2noc(C)c2/C=C/c2ccc(C(=O)O)cc2)cc(OC)c1OC,i,1%,-1%,-3%,-8%,nt,nt,nt,nt
Cc1ccc(-c2nc3ccc(Br)cn3c2Cc2cccc(F)c2)cc1,i,-11%,11µM*,68%,nt,?,-16%,?,-2%
CN=c1sc2c(n1C)C(=O)c1ccccc1C2=O,nt,2.2µM*,1.4µM*,?,nt,1.8µM*,2.6µM*,5.2µM*,4.6µM*
O=C(Oc1ccc(Cl)c2cccnc12)c1ccco1,i,-52%,8.9µM*,-20%,?,-2%,-15%,22%,4%
Cc1ccc(C)c(NC(=O)CSc2nnc(NC(=O)Nc3ccccc3)s2)c1,nt,4%,-19%,nt,5%,nt,nt,nt,nt
SMILES,ATXN viability,HepG2 tox-1,TGFb SMAD3 inh,ATXN2 expr inh,Anesthetic bind,TGFb CAGA inh,HepG2 tox-2,CCL64 TGFb inh,COP TGFb inh
CC1(C(=O)NS(=O)(=O)c2cccc(Cl)c2)CCN1C(=O)Cc1ccc(Cl)cc1Cl (stereo not given),i,-4%,12%,-6%,nt,nt,nt,nt,nt
COc1ccc(NS(=O)(=O)c2cccc(NC(=O)c3ccc(Cl)nc3)c2)cc1,i,1%,?,-21%[11.3 µM],-13%,nt,nt,nt,nt
COc1cc2ccccc2cc1C(=O)Nc1ccc(Cc2ccncc2)cc1,?,-17%,?,-19%,3%,8.2µM*,?,12µM*,43%
Cc1ccc(-c2ccc(=O)n(CC(=O)NCCc3ccc(Cl)cc3)n2)cc1,nt,-22%,-48%,nt,?,nt,nt,nt,nt
O=C(Cn1sc2ccccc2c1=O)Nc1ccc(Br)cc1,?,-48%,?,-20%,nt,nt,nt,nt,nt
O=C(Cc1ccc(Br)cc1)N(Cc1ccccc1)c1ccccn1,nt,5%,1%,-35%,-15%,nt,nt,nt,nt
Cc1ccc(C(=O)C2CCN(CC(=O)Nc3nc(C)cs3)CC2)cc1,i,-1%,?,-15%,-20%,18µM*,-13%,5%,0%
O=C(C1CC1)N1CC[C@@H](Cn2c(-c3ccc(-c4ccc5occc5c4)cc3)nc3cnccc32)C1,nt,nt,nt,-19%,nt,nt,nt,nt,nt
C/C(=N\NC(=O)c1ccccc1-n1cccc1)c1ccccn1,2.8µM*,-36%,14µM*,nt,nt,10µM*,?,?,21%
Cc1ccc(Nc2c(F)cccc2Cl)c(CC(=O)O)c1,i,nt,nt,2%,nt,nt,nt,nt,nt
